Laboratory results: PubChem BioAssay (EPA / NIEHS)
Calls of active or inactive are those of the source. How the source made its calls: active means hit-call score of the fitted dose curve at least 0.9, where 1 is the maximum; inactive means score below 0.9.

Experiments:
Conditions in all cases: mRNA level, 48 h; actives raise or lower the signal
[1] = read-out: Alpha-fetoprotein (AFP) gene, AFP (gene 174); test: LTEA_HepaRG_AFP: Life Technologies and Expression Analysis (LTEA) Assay for Alpha-fetoprotein (AFP) gene using HepaRG (AID 2283472)
Procedure, shortened: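 Differentiated human HepaRG cells exposed 48 h in serum-free induction medium, 8-point half-log series from 100 uM in 0.5% DMSO, duplicate. AFP mRNA by qRT-PCR, normalized to ACTB, GAPDH, POLR2A; bidirectional fit vs DMSO.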

BCL2L11 (gene 10018) = test: LTEA_HepaRG_BCL2L11: Life Technologies and Expression Analysis (LTEA) Assay for Bcl-2 (BCL2L11) gene using HepaRG (AID 2283473)
Procedure, shortened: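 BCL2L11 transcript levels are measured by Fluidigm qRT-PCR, normalized to three housekeeping genes. HepaRG cultures were plated 48 h, then treated 48 h with test chemical (top 100 uM, half-log, 0.5% DMSO vehicle); curves were fitted bidirectionally against DMSO.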

[2] = read-out: Apolipoprotein A-V (APOA5) gene, APOA5 (gene 116519); test: LTEA_HepaRG_APOA5: Life Technologies and Expression Analysis (LTEA) Assay for Apolipoprotein A-V (APOA5) gene using HepaRG (AID 2283474)
Procedure, shortened: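 APOA5 transcript levels were quantified by qRT-PCR, normalized to three housekeeping genes, after 48 h chemical treatment of HepaRG cells (8 points, 100 uM maximum, half-log steps, 0.5% DMSO). Curves fitted in both directions against vehicle.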

[3] = read-out: Apoptosis regulator Bcl-2 (Homo sapiens) (UniProt P10415); test: LTEA_HepaRG_BCL2: Life Technologies and Expression Analysis (LTEA) Assay for Bcl-2 gene using HepaRG (AID 2283475)
Procedure, shortened: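 Differentiated human HepaRG cells in serum-free induction medium exposed 48 h, in duplicate, to 8-point half-log series from 100 uM in 0.5% DMSO. BCL2 mRNA by qRT-PCR (TaqMan/Fluidigm), normalized to ACTB, GAPDH, POLR2A; bidirectional fit against DMSO.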

[4] = read-out: Bcl-2 (BID) gene, BID (gene 637); test: LTEA_HepaRG_BID: Life Technologies and Expression Analysis (LTEA) Assay for Bcl-2 (BID) gene using HepaRG (AID 2283476)
Procedure, shortened: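 Gene expression by qRT-PCR in HepaRG cells after 48 h exposure, duplicate wells, eight half-log concentrations topping at 100 uM in 0.5% DMSO. Normalized to ACTB, GAPDH, POLR2A; bidirectional fitting relative to DMSO.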

Caspase-3 (Homo sapiens) = Caspase-3 (Homo sapiens) (UniProt P42574); test: LTEA_HepaRG_CASP3: Life Technologies and Expression Analysis (LTEA) Assay for cysteine-aspartic acid protease (CASP3) using HepaRG (AID 2283477)
Caspase-3 (Homo sapiens), sequence (P42574 whole entry, looked up): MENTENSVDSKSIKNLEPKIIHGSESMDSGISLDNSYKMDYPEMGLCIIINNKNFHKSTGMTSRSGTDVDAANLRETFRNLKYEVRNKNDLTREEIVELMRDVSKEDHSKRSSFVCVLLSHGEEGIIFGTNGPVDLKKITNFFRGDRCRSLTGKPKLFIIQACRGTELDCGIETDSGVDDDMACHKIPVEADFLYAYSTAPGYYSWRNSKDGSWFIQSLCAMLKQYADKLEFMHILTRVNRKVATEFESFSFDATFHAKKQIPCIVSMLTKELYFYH
Procedure, shortened: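 Expression of CASP3 was quantified by TaqMan qRT-PCR against three housekeeping genes (ACTB, GAPDH, POLR2A), bidirectionally versus 0.5% DMSO. HepaRG cultures received compounds in duplicate, top 100 uM with half-log steps, for 48 h in serum-free induction medium.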

[5] = read-out: Cytochrome P450 (CYP24A1), CYP24A1 (gene 1591); test: LTEA_HepaRG_CYP24A1: Life Technologies and Expression Analysis (LTEA) Assay for Cytochrome P450 (CYP24A1) using HepaRG (AID 2283478)
Procedure, shortened: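 mRNA of CYP24A1 quantified by TaqMan qRT-PCR (ACTB/GAPDH/POLR2A normalization) after 48 h chemical exposure of HepaRG cells, top concentration 100 uM, half-log steps, 0.5% DMSO vehicle, duplicates. Curves fitted bidirectionally against DMSO baseline.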

[6] = read-out: Cytochrome P450 (CYP1A2), CYP1A2 (gene 1544); test: LTEA_HepaRG_CYP1A2: Life Technologies and Expression Analysis (LTEA) Assay for Cytochrome P450 (CYP1A2) using HepaRG (AID 2283479)
Procedure, shortened: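 CYP1A2 transcript measured by TaqMan qRT-PCR against three housekeeping genes after 48-hour chemical exposure of HepaRG cells. Eight-point half-log series topping at 100 uM in 0.5% DMSO, duplicates; gain or loss fitted relative to vehicle.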

[7] = read-out: cysteine-aspartic acid protease (CASP8), CASP8 (gene 841); test: LTEA_HepaRG_CASP8: Life Technologies and Expression Analysis (LTEA) Assay for cysteine-aspartic acid protease (CASP8) using HepaRG (AID 2283480)
Procedure, shortened: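 Differentiated human HepaRG cells, plated 48 h then switched to serum-free induction medium, were exposed in duplicate for 48 h to 8 half-log concentrations up to 100 uM in 0.5% DMSO. CASP8 mRNA was quantified by qRT-PCR, normalized to ACTB/GAPDH/POLR2A.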

[8] = read-out: Cytochrome P450 (CYP2B6), CYP2B6 (gene 1555); test: LTEA_HepaRG_CYP2B6: Life Technologies and Expression Analysis (LTEA) Assay for Cytochrome P450 (CYP2B6) using HepaRG (AID 2283481)
Procedure, shortened: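 CYP2B6 transcript level quantified by qRT-PCR against three housekeeping genes, fitted bidirectionally relative to DMSO. HepaRG cultures received chemicals for 48 h, 8-point half-log series from 100 uM in 0.5% DMSO, duplicate wells, serum-free induction medium.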

[9] = read-out: Cytochrome P450 2C19 (Homo sapiens) (UniProt P33261); test: LTEA_HepaRG_CYP2C19: Life Technologies and Expression Analysis (LTEA) Assay for CYP2C19 using HepaRG (AID 2283482)
Procedure, shortened: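 CYP2C19 transcript levels by qRT-PCR, normalized to three housekeeping genes, in HepaRG cells after 48 h chemical exposure. Eight-point half-log series topping at 100 uM, 0.5% DMSO vehicle. Increases and decreases both fitted against DMSO.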

CYP2C8 (gene 1558) = test: LTEA_HepaRG_CYP2C8: Life Technologies and Expression Analysis (LTEA) Assay for CYP2C8 using HepaRG (AID 2283483)
Procedure, shortened: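 Differentiated human HepaRG cells were exposed for 48 h in serum-free induction medium to eight half-log concentrations up to 100 uM in 0.5% DMSO, in duplicate. CYP2C8 mRNA was measured by TaqMan qRT-PCR, normalized to ACTB, GAPDH and POLR2A, and fitted bidirectionally against DMSO.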

CYP2C9 (gene 1559) = test: LTEA_HepaRG_CYP2C9: Life Technologies and Expression Analysis (LTEA) Assay for CYP2C9 using HepaRG (AID 2283484)
Procedure, shortened: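 Differentiated human HepaRG cells were exposed 48 h in serum-free induction medium to eight half-log concentrations up to 100 uM in 0.5% DMSO. CYP2C9 mRNA was measured by qRT-PCR, normalized to ACTB, GAPDH and POLR2A, and fitted bidirectionally against DMSO.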

CYP4A11 (gene 1579) = test: LTEA_HepaRG_CYP4A11: Life Technologies and Expression Analysis (LTEA) Assay for CYP4A11 using HepaRG (AID 2283486)
Procedure, shortened: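 Readout is CYP4A11 transcript level by qRT-PCR, normalized to three housekeeping genes and fitted bidirectionally against 0.5% DMSO. Human HepaRG cells were treated 48 h, in duplicate, with an 8-point half-log series topping at 100 uM.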

[10] = read-out: DNA damage-inducible transcript 3 (DDIT3), DDIT3 (gene 1649); test: LTEA_HepaRG_DDIT3: Life Technologies and Expression Analysis (LTEA) Assay for DNA damage-inducible transcript 3 (DDIT3) using HepaRG (AID 2283488)
Procedure, shortened: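 HepaRG cells, 48 h after plating, exposed 48 h in serum-free induction medium to 8 half-log concentrations up to 100 uM in 0.5% DMSO, in duplicate. DDIT3 mRNA measured by TaqMan qRT-PCR, normalized to ACTB, GAPDH and POLR2A. Fitted bidirectionally against DMSO.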

[11] = read-out: Pro-epidermal growth factor (Homo sapiens) (UniProt P01133); test: LTEA_HepaRG_EGF: Life Technologies and Expression Analysis (LTEA) Assay for Epidermal growth factor (EGF) using HepaRG (AID 2283489)
Procedure, shortened: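 EGF transcript measured by Fluidigm TaqMan qRT-PCR with three housekeeping genes for normalization, 48 h after dosing HepaRG cultures in duplicate (top 100 uM, half-log steps, 0.5% DMSO vehicle). Gain or loss relative to DMSO fitted.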

[12] = read-out: Early growth response protein 1 (EGR1) transcription factor, EGR1 (gene 1958); test: LTEA_HepaRG_EGR1: Life Technologies and Expression Analysis (LTEA) Assay for Early growth response protein 1 (EGR1) transcription factor using HepaRG (AID 2283490)
Procedure, shortened: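 Differentiated human HepaRG cells in serum-free induction medium were exposed in duplicate for 48 h to eight concentrations (top 100 uM, half-log steps) in 0.5% DMSO. EGR1 mRNA was quantified by qRT-PCR, normalized to ACTB, GAPDH and POLR2A, and fitted bidirectionally versus DMSO.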

[13] = read-out: Ezrin (EZR), EZR (gene 7430); test: LTEA_HepaRG_EZR: Life Technologies and Expression Analysis (LTEA) Assay for Ezrin (EZR) using HepaRG (AID 2283491)
Procedure, shortened: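 HepaRG, 48 h chemical exposure, 8-pt half-log series from 100 uM, 0.5% DMSO vehicle, duplicates. Read-out: EZR mRNA by TaqMan qRT-PCR (Fluidigm array), housekeeping-normalized; bidirectional curve fit vs DMSO baseline.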

[14] = read-out: Cytochrome P450 3A4 (Homo sapiens) (UniProt P08684); test: LTEA_HepaRG_CYP3A4: Life Technologies and Expression Analysis (LTEA) Assay for CYP3A4 using HepaRG (AID 2283487)
Procedure, shortened: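 CYP3A4 transcript measured by TaqMan qRT-PCR and normalized to three housekeeping genes after 48 h chemical exposure of human HepaRG cells. Top concentration 100 uM, half-log steps, 0.5% DMSO vehicle; gain or loss fitted against DMSO baseline.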

Measured: AC50

Cytochrome P450 3A4 (Homo sapiens), sequence (P08684 whole entry, looked up): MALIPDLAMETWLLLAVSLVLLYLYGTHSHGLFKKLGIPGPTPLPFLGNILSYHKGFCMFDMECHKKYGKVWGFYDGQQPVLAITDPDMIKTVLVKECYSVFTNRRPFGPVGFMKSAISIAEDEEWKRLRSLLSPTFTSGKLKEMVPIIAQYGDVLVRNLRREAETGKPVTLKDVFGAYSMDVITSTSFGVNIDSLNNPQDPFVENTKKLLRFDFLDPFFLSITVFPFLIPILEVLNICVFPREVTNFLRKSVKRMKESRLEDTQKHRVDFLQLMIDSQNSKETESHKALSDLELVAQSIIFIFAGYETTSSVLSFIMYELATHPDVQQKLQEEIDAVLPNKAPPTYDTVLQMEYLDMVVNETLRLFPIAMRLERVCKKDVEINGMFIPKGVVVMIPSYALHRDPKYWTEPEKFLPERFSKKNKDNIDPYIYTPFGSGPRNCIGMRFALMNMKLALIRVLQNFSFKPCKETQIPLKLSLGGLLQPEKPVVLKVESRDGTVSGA
Cytochrome P450 2C19 (Homo sapiens), sequence (P33261 whole entry, looked up): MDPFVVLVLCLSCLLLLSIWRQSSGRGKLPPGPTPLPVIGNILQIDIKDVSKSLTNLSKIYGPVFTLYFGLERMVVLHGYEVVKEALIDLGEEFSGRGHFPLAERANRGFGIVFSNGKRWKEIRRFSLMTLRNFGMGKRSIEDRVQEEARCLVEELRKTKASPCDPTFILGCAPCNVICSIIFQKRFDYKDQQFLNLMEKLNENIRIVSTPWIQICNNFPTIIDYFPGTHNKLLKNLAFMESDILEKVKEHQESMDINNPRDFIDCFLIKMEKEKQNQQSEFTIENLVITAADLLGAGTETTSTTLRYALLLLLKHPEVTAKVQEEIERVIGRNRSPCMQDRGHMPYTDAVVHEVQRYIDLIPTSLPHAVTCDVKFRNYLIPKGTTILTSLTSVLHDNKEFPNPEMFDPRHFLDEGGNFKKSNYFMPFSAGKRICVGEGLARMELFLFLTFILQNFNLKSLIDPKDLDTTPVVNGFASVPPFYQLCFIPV
Apoptosis regulator Bcl-2 (Homo sapiens), sequence (P10415 whole entry, looked up): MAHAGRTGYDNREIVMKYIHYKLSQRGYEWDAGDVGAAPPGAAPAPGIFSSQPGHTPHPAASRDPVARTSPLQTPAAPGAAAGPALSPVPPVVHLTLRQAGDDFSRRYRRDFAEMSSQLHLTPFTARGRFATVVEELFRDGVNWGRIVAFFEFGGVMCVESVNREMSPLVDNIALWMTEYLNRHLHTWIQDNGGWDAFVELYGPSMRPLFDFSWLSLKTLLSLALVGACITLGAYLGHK

Oc1ccccc1
not listed: [14]
inactive: all other assays above

COc1cc(C(=O)NC2CCN(C)CC2)ccc1Nc1ncc2c(n1)N(C1CCCC1)CC(F)(F)C(=O)N2C
inactive: [1] | [3] | [5] | CYP2C8 (gene 1558) | [11]
active: BCL2L11 (gene 10018) 46.5 µM | [2] 4.65 µM | [4] 4.65 µM | Caspase-3 (Homo sapiens) 11.1 µM | [6] 4.65 µM | [7] 16.2 µM | [8] 0.151 µM | [9] 4.65 µM | CYP2C9 (gene 1559) 3.9 µM | CYP4A11 (gene 1579) 3.34 µM | [10] 83 µM | [12] 9.31 µM | [13] 28.7 µM

CCOC(=O)O[C@H](C)OC(=O)c1ccc2c(c1)cc(C(=O)NC1CCN(C(C)C)CC1)n2Cc1cc(-c2ccc(Cl)s2)on1
active: [6] 69.7 µM | CYP4A11 (gene 1579) 47.2 µM
not listed: [11] | [14]
inactive: all other assays above

COCC(C)OCC(C)OCC(C)O (configuration not stated)
active: [8] 25.8 µM
not listed: [11]
inactive: all other assays above

CCO[Si](CCCNC(N)=O)(OCC)OCC
not listed: [6] | [14]
inactive: all other assays above

Cc1cn([C@H]2C[C@H](N=[N+]=[N-])[C@@H](CO)O2)c(=O)[nH]c1=O
not listed: [11] | [14]
inactive: all other assays above

Cc1occc1C(=O)Nc1ccc(C(=O)N2CCC(F)(F)/C(=C\C(=O)N3CCC(N4CCCCC4)CC3)c3ccccc32)cc1
active: [1] 44.8 µM | [2] 39 µM | [6] 18.4 µM | [8] 47.4 µM | [9] 43.7 µM | CYP2C8 (gene 1558) 56.5 µM | CYP2C9 (gene 1559) 44.2 µM | CYP4A11 (gene 1579) 49 µM | [10] 42.3 µM
inactive: BCL2L11 (gene 10018) | [3] | [4] | Caspase-3 (Homo sapiens) | [5] | [7] | [12] | [13]

CC(O)CC(C)(C)O (configuration not stated)
not listed: [11]
inactive: all other assays above

CC(C)(c1cc(Br)c(O)c(Br)c1)c1cc(Br)c(O)c(Br)c1
active: [8] 89.3 µM | [12] 76.1 µM
not listed: Caspase-3 (Homo sapiens) | [11] | [13]
inactive: all other assays above

CN(C)c1ccc(C(=C2C=CC(=[N+](C)C)C=C2)c2ccc(N(C)C)cc2)cc1
inactive: [4] | [5] | [7]
active: [1] 1.91 µM | BCL2L11 (gene 10018) 23.5 µM | [2] 5.32 µM | [3] 5 µM | Caspase-3 (Homo sapiens) 12.1 µM | [6] 2.05 µM | [8] 3.45 µM | [9] 5.94 µM | CYP2C8 (gene 1558) 3.61 µM | CYP2C9 (gene 1559) 3.82 µM | CYP4A11 (gene 1579) 3.37 µM | [10] 1.38 µM | [11] 88.8 µM | [12] 67.6 µM

CCCCCCCCCCCC[N+](C)(C)C
inactive: [1] | [4] | Caspase-3 (Homo sapiens) | [5] | [6] | [7] | [11]
active: BCL2L11 (gene 10018) 90.3 µM | [2] 79.4 µM | [3] 84.4 µM | [8] 92.4 µM | [9] 93.6 µM | CYP2C8 (gene 1558) 78.4 µM | CYP2C9 (gene 1559) 91.4 µM | CYP4A11 (gene 1579) 76.2 µM | [10] 78.1 µM | [12] 83.9 µM

O=C(O)c1ccccc1-n1cc(C(=O)O)c(=O)c2cc(Nc3c(F)cc(F)cc3Cl)c(Cl)cc21
active: [4] 0.01 µM | [8] 11.2 µM | [9] 5.7 µM | CYP2C8 (gene 1558) 7.91 µM
not listed: [11] | [14]
inactive: all other assays above
